Cycloheximide cs: counter-screen hit for Shiga toxin inhibitors, cycloheximide; cell reporter, cycloheximide protein synthesis inhibition counterscreen; max response, %; 12% of 300,000 active; AID 2314; in the data active = max response mostly above about 13%, no sharp cut-off; inactive = mostly below about 14%; note: read at 38.3 µM for the half of the compounds with a filed dose; 0% is about no effect
Marburg entry inh: inhibitors of Marburg virus binding or cell entry; Marburg virus pseudotyped entry inhibition, cell reporter; Potency, µM (series often up to 37.8 µM), without a hit: at the top dose activity change, negative = inhibition, usual class: inhibitors; 1.8% of 300,000 active; calls by dose curve; tested in HEK293 cells; note: potency is the fitted concentration of half-maximal effect; % is set by controls: 0 for no effect and ±100 for the full control effect
LASV entry inh: blocks Lassa virus binding to or entry into cells; Lassa virus pseudotype entry inhibition, cell reporter; Potency, µM (highest dose often 37.9 µM), without a hit: at the highest dose activity change, negative = inhibition, usual class: inhibitors; 1.2% of 300,000 active; calls by dose curve; tested in HEK293 cells; note: potency is the fitted concentration of half-maximal effect; % is set by controls: 0 for no effect and ±100 for the full control effect; nearly all actives have a fitted effect of over 50% in size
Shiga toxin inh: Shiga toxin inhibition. inhibition, % at 38.7 µM. 9.2% of 290,000 active. Vero cells, Shiga toxin protein synthesis inhibition reporter. AID 2315; in the data active = inhibition mostly above about 28%, no sharp cut-off; inactive = mostly below about 43%; note: 0% is about no effect
* hit, by the source's call; ? = inconclusive; · = no result shown; [ ] = another dose, or the depositor's remark. Only some compounds are listed: those with a hit (about 12% of all), similar ones and a draw of the others.

SMILES | Cycloheximide cs | Marburg entry inh | LASV entry inh | Shiga toxin inh
Fc1ccc(SCCc2ccncc2)cc1 | 3 | 2% | -8% | -2
Cc1ccccc1N=CC1=C(O)c2ccccc2C1=O | 35* | 8.9µM* | 10µM* | 42
CC(C)C[C@H](NC(=O)c1[nH]cnc1C(=O)Nc1ccccc1)C(=O)OC(C)(C)C | -1 | · | · | -1
C/C(=N\Nc1cc(N2CCOCC2)ncn1)c1ccccc1 | 28* | · | · | 30*
O=C1C(=Cc2ccc(Br)o2)C(=O)c2ccccc21 | 30* | ? | 6% | -3
COc1ccc2nc(NC(=O)CSc3ccccc3)sc2c1 | 57* | -4%[46.1 µM] | -29% | 138*
O=C(Nc1cccc(-c2csc(Nc3ccccc3)n2)c1)c1ccccc1 | 31* | · | · | 84*
Cc1ccc(S(=O)(=O)Oc2ccc(/C=N/NC(=O)c3nn(C)cc3Cl)cc2)cc1 | 9 | ? | -18% | 21
COc1ccccc1C1CC(c2cccs2)=Nc2ccccc2S1 (stereo not drawn) | 70* | -13%[46.1 µM] | ? | 97*
Cc1cc(Cl)n2c(nc3cc(F)c(F)cc32)c1C#N | -4 | 13µM* | ? | -27
C=CCN1c2ccccc2[C@]23C[C@@H](C(=O)OC)N(C(=O)Nc4ccccc4F)C2=NC(C(=O)OC)=C(C(=O)OC)[C@H]13 | · | 3%[14.2 µM] | · | ·
Cc1ccc(NC(=O)COc2ccc(Br)cc2C)cc1 | 70* | -1% | -10% | 91*
Cc1ccc(CNc2nc3ccccc3s2)s1 | -3 | ? | 6.3µM* | -31
Cc1ccc(NC(=O)c2cc(=O)c3ccccc3o2)cc1 | 29* | 14% | ? | 125
O=C(NC12CC3CC(CC(C3)C1)C2)c1ccc(-c2ccc(Br)cc2)o1 | 68* | -14% | 12% | 108*
Nc1c2c(nc3sc4c(c13)CCCCC4)CCCC2 | 62* | ? | ? | 137*
CCOC(=O)[C@H]1CCCN(c2nc3ccccc3nc2[C@@H](C#N)C(=O)O[C@@H](C)COC)C1 | · | -2% | · | ·
CCOc1ccccc1NC(=O)CN1CCC(NC(=O)Nc2ccccc2)CC1 | -5 | 12%[46.1 µM] | -19% | 2
O=C(CCCCl)NC(=S)Nc1ccc(N2CCOCC2)cc1 | 34* | ? | ? | 96*
CCCn1c(CCNC(=O)c2ccco2)nc2ccccc21 | -3 | ? | -40%[46.1 µM] | -1
CCOC(=O)c1c(C)[nH]c(C)c1S(=O)(=O)NCCN1CCN(c2ccccc2F)CC1 | -1 | -14%[46.1 µM] | ? | 7
Clc1ccc(N/N=C/c2cccnc2)cc1 | 20 | ? | ? | 30*
Cc1ccc(-c2cc3ncc(C#N)c(N)n3n2)cc1 | 24* | 26%[46.1 µM] | 1% | 69*
COc1ccc(NC(=O)Cn2c(=O)n(Cc3ccco3)c(=O)c3oc4ccccc4c32)cc1Cl | · | · | 3%[46.1 µM] | ·
Cc1occc1C(=O)Nc1cccc(C(F)(F)F)c1 | 14 | -13% | 0% | 14
SMILES | Cycloheximide cs | Marburg entry inh | LASV entry inh | Shiga toxin inh
CCOc1ccc(N=NC2C(=O)N(C(N)=S)N=C2C)cc1 (stereo not drawn) | 28* | · | · | ·
COC(=O)c1ccc(CSc2nnc3ccccn23)o1 | -2 | 1% | -8% | 5
CN(C)Cc1c(C(=O)N/N=C/C=C/c2ccccc2)nnn1-c1nonc1N | 29* | -6%[46.1 µM] | 0%[46.1 µM] | -1
Cc1ccc(C(=O)NC(=S)NCc2ccccc2)cc1 | 16* | · | · | 45
CCOP(=O)(OCC)c1nc(-c2ccc(OC)cc2)oc1N1CCOCC1 | -5 | -5%[46.1 µM] | -26%[46.1 µM] | 4
Cc1cccc(NC(=O)CSc2nc3sc(C)cc3c(=O)n2C)c1 | · | ? | -27% | ·
O=C(CN1CCCCC1)N1CCc2ccccc21 | 7 | -9%[46.1 µM] | 2%[46.1 µM] | -6
O=C1CNC(=O)/C(=C\c2ccc(F)cc2)N1 | -3 | 3%[46.1 µM] | 1%[46.1 µM] | -5
COc1ccc2nc(NC(=O)CSc3cn[nH]n3)sc2c1 | 43* | ? | · | 66*
O=C(NCCc1ccc(Cl)cc1)c1cnc2sc(N3CCCC3)nn2c1=O | · | · | -4%[46.1 µM] | ·
COc1ccc(NC(=S)N2CCCCCC2)cc1OC | -1 | · | · | -1
O=C(CNC(=O)c1cccs1)N/N=C/c1c(F)cccc1Cl | 16* | 19% | 12% | 37*
CCCCc1nc(SCC(=O)Nc2ccc(S(N)(=O)=O)cc2)n[nH]1 | -4 | 10% | 11% | -8
COc1cc2cc(CN(Cc3nnnn3Cc3ccco3)C3CCCCC3)c(=O)[nH]c2cc1OC | 5 | ? | -12% | -14
CCN(CC)C(=O)COc1ccc(/C(C)=N/NC(=O)c2ccccc2O)cc1 | 28* | 6%[46.1 µM] | -28%[46.1 µM] | 46
O=C(/C=C/c1ccco1)c1ccc(O)cc1 | 38* | · | · | 84
CCOC(=O)CSc1nnc(Cn2nnc(-c3ccccc3)n2)n1C | -2 | 8% | -1% | -2
Cc1ccsc1/C=N/NC(=O)C(=O)NCC(C)C | 41* | 6%[46.1 µM] | 6% | 76*
COc1ccc(C(=O)C=CNNC(=O)c2ccc(Cl)cc2)cc1 | 16* | ? | 5.6µM* | ·
Cc1cc(O)cc(O)c1C(=O)Cc1ccccc1 | 9 | ? | ? | 17
Cc1cccc(NC(=O)c2ccc(C(=O)c3ccccc3)cc2)n1 | · | -11% | -26% | ·
COc1ccc(-c2nc3cc(NC(=O)Cc4ccc(OC)c(OC)c4)ccc3o2)cc1 | 25* | ? | -20% | 34*
CC(=O)CS(=O)(=O)c1ccc(Oc2ccc(S(=O)(=O)CC(C)=O)cc2)cc1 | -6 | 5%[46.1 µM] | 4% | -2
CCC(Sc1nnc(-c2ccc(OC)c(OC)c2)c(-c2ccc(OC)c(OC)c2)n1)C(=O)NC1CCCC1 (stereo not drawn) | · | · | 10%[46.1 µM] | ·
Cc1cccc2c(N=Nc3ccccc3)c(O)[nH]c12 | 65* | ? | ? | 57*
SMILES | Cycloheximide cs | Marburg entry inh | LASV entry inh | Shiga toxin inh
O=C(Nc1ccc2c(c1)OCCO2)c1ccccn1 | 12* | · | · | 31
COCOc1cc(OC)ccc1C(=O)C=Cc1ccc([N+](=O)[O-])cc1 | · | -19%[14.2 µM] | ? | ·
O=C(NCc1ccc(Cl)cc1)c1cc(-c2ccc(F)cc2)on1 | · | ? | 0%[46.1 µM] | ·
Nc1[nH]n(-c2ccccc2)c(=O)c1N=Nc1ccccc1 | 61* | ? | 2% | 61*
COc1ccccc1C(=O)Nc1ccc2c3c(cccc13)CC2 | 38* | ? | ? | 87*
CCCc1cc(=O)oc2c(C)c(OCC(=O)Nc3cccnc3)ccc12 | -1 | -9%[46.1 µM] | 16%[46.1 µM] | 3
CC(NCC(=O)Nc1ccccc1C(=O)NC1CC1)c1ccco1 (stereo not drawn) | · | 16%[46.1 µM] | 2% | ·
Cc1ccn2cc(-c3cccc(NC(=O)C(C)C)c3)nc2c1 | 23* | 5% | ? | 35
CCOc1ccc2nc(NC(=O)CSCC(=O)Nc3cc(C)on3)sc2c1 | · | 19% | ? | ·
O=C(/C=C/c1ccc(OC2CSC2)cc1)c1ccccc1 | 47* | ? | ? | 125*
CC(=O)Nc1cnc2ccccc2n1 | 2 | 2%[46.1 µM] | -9% | -4
O=C(O)c1ccc(CSc2nnc(-c3cccnc3)n2-c2ccc(Br)cc2)cc1 | -1 | ? | 3%[46.1 µM] | -8
O=C(COC(=O)c1cccs1)NCCC1=CCCCC1 | 14* | 7%[46.1 µM] | 6% | 15
O=C(N/N=C/c1cccc(NC(=O)c2ccc(Cl)cc2)c1)c1cccc(O)c1 | 26* | ? | ? | 77*
CCOC(=O)c1ccccc1NC(=O)CSc1cn(CC(=O)N2CCCCCC2)c2ccccc12 | · | · | -16%[46.1 µM] | ·

High-throughput results (PubChem BioAssay)
